Holding throughout (assay): NCI-60 one-dose screen, 48 h (100 = growth as untreated, 0 = no growth, -100 = all killed)
Conditions in all cases: 10 µM unless noted

In assay [1] the test system is RPMI-8226 leukemia.
Assay [2] deals with OVCAR-8 ovarian.
The subject of assay [3] is OVCAR-5 ovarian.
Assay [4] deals with OVCAR-4 ovarian.
Assay [5] has as its system SK-OV-3 ovarian.
For assay [6], the system named is IGROV1 ovarian.
Assay [7] concerns NCI/ADR-RES ovarian.
The test system of assay [8] is T-47D breast.
Assay [9] deals with BT-549 breast.
Assay [10] relates to MDA-MB-435 melanoma.
In assay [11] the test system is SW-620 colon.
The subject of assay [12] is MCF7 breast.
For assay [13], the system named is HCT-116 colon.
For assay [14], the system named is HCC-2998 colon.
The test system of assay [15] is KM12 colon.
Assay [16] has as its system OVCAR-3 ovarian.
Assay [17] relates to HS 578T breast.

Experimental findings from PubChem BioAssay (NCI) are described below.

SMILES strings stand for the structures. The panel holds about 83,000 compounds, 20% with a hit somewhere; the sample as a whole holds those more often.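 Treatment: one concentration, 48 hours, 96-well format. Scoring: percent growth, with anything below 10 considered active.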 Unmarked numbers belong to inactive results. The source made the active and inactive calls.

Turning to `Cc1cc(Cl)ccc1Nc1nc(C(F)(F)F)ccc1C(=O)NCC(=O)N/N=C/c1c(Cl)cccc1Cl`, the growth in assay [1] is -20.6% (active); in assay [2], 73.4%; in [3], 87.8%; in assay [4], 86.4%; in [5], 88.5%; in [6] it was 35.4%. For the same compound, the growth in assay [7] was 77%; in assay [8], 51.9%; in assay [9], 85.5%; in [10], 79.6%; in assay [11], 80.3%; in assay [12] it was 56.2%. Moreover, the growth was 57.7% in assay [13], 92.9% in assay [14] and 50.4% in assay [15].

In the case of `COc1ccc2c(c1)nc(N)c1c3cc(OC)c(OC)cc3cn21`, the growth was 42.8% in assay [1]; 40.9% in [2]; 62.5% in [3]; 69.8% in assay [4]; 43.9% in assay [5]; 65.4% in [6]. The growth in [16] is 37.6%; in assay [7] it was 33.9%; in [8], 64%; in [9], 79.8%; in assay [10] it was -26.7% (active); in assay [11], 34.5%. The figures for the growth in assay [13], in [14] and in assay [15] were 27.7%, 54.5% and 26.9%, respectively.

As for `CCC(c1ccccc1)c1noc(CCN(CC)CC)n1` (stereo unspecified), the growth in assay [1] was 76.7%; in assay [2], 94.8%; in assay [3], 89.8%; in [4], 109%; in [5] it was 97%; in [16], 115%. The growth in [17] was 125%; in assay [7] it was 105%; in [8] it was 94.4%; in assay [9], 84.6%; in assay [10] it was 110%; in assay [11] it was 120%. Besides, the growth in [12] is 86.5%; in [13] it was 92%; in assay [14], 106%; in assay [15], 105%.

With `COc1cc(C2NC(c3ccc(Cl)cc3)C(C)C(=NC(=O)c3cnccn3)C2C)cc(OC)c1OC` (stereo unspecified), the growth in [1] was 79.4%; in [2] it was 103%; in assay [3], 94.5%; in assay [4], 93%; in assay [5], 108%; in assay [16], 107%. Further, the growth is 109% in assay [17]; 101% in [7]; 88% in assay [8]; 102% in assay [9]; 108% in assay [10]; 114% in assay [11]. For the same compound, the growth is 93.1% in assay [12], 78.9% in assay [13], 129% in [14] and 90.7% in assay [15].

As to `O=C(CCc1nnc2sc(Cc3ccccc3Cl)nn12)c1nc2ccccc2[nH]1`, the growth was 94.7% in [1]; 93.7% in assay [2]; 105% in [3]; 94% in [4]; 99.7% in assay [5]; 90.9% in [6]. In addition, the growth in [16] is 82.5%; in assay [7], 95.9%; in assay [8], 78.5%; in assay [9], 96.7%; in assay [10], 101%; in [11], 98.8%. Besides, the growth in assay [12] was 71.6%; in assay [13], 85.1%; in assay [14] it was 102%; in assay [15], 95.8%.

In the case of `COc1ccc(-n2nc3c(c2-c2ccc(OC)c(OC)c2)-c2oncc2CC3)cc1`, the growth is 56.7% in assay [1]; 84.7% in assay [2]; 99.5% in assay [3]; 86.1% in assay [4]; 106% in assay [5]; 99.1% in assay [6]. Further, the growth in assay [16] was 76.4%; in assay [7], 80.6%; in assay [8], 71%; in assay [9] it was 77.5%; in assay [10], 78.6%; in assay [11], 99%. The growth in assay [12] was 80.8%; in [13], 87.9%; in assay [14] it was 104%; in assay [15], 77.7%.

As to `COc1ccc2nc(-c3ccc(-n4cncc4-c4ccc(OC)c(N)c4)cc3)sc2c1`, the growth in [1] was 88.2%; in assay [2] it was 96.8%; in assay [3], 108%; in assay [4] it was 87%; in assay [5], 117%; in [6] it was 113%. The growth in [17] was 101%; in assay [7], 115%; in assay [8] it was 102%; in assay [9] it was 102%; in assay [10] it was 105%; in assay [11], 97.4%. Moreover, the growth in [12] is 82.1%; in assay [13], 98.4%; in [14], 111%; in [15] it was 105%.

`COc1ccc(C2=NN(C(C)=O)C(c3cc(OC)c(OC)c(OC)c3)C2)cc1` (stereo unspecified): the growth in [1] was 93.9%; in [2], 108%; in assay [3], 111%; in assay [4], 112%; in assay [5], 108%; in [6] it was 92.8%. For the same compound, the growth in [16] is 88.6%; in [17] it was 244%; in assay [8], 92.1%; in assay [10], 34.1%; in assay [11] it was 98%; in [12] it was 89.8%. The growth is 103% in assay [13], 94.9% in [14] and 60.5% in assay [15].

Take `Cn1cc(-c2csc(-c3c[nH]c4ncccc34)n2)c2cc(F)cnc21`: the growth in assay [1] was 70.3%; in assay [2], 77.5%; in [3], 87.1%; in [4], 62.4%; in [5], 81.8%; in [6], 66.5%. In addition, the growth was 87.8% in assay [16]; 63% in [7]; 43.7% in assay [8]; 74.1% in assay [9]; 20% in assay [10]; 81.3% in assay [11]. The growth was 56.8% in assay [12], 59.8% in [13], 62.2% in [14] and 49.4% in [15].

As to `O=C1NC(=O)/C(=C\c2ccccc2)C2=C1CCCC2`, the growth in assay [1] is 51.3%; in assay [2], -6.04% (active); in assay [3] it was 80%; in assay [4] it was 91.2%; in [5], 152%; in assay [16], -73.9% (active). The growth in assay [17] was 35.2%; in assay [7], 61.2%; in assay [8], 198%; in [9], 35%; in assay [10], -76.3% (active); in assay [11], -50.2% (active). Further, the growth in [12] is -49% (active); in assay [13], 18.8%; in assay [14], 123%; in assay [15], 18%.

As to `O=C1c2nsnc2C(=O)c2c(F)c(F)c(F)c(F)c21`, the growth is -1.71% (active) in assay [1]; -38.6% (active) in assay [2]; -73.8% (active) in [3]; -99.5% (active) in assay [4]; 32.4% in assay [5]; -22.9% (active) in assay [6]. For the same compound, the growth in assay [16] is -90.1% (active); in assay [8] it was -38.9% (active); in assay [9], -96.7% (active); in assay [10], -67.9% (active); in assay [11] it was -57.3% (active); in assay [12], -45.1% (active). Besides, the growth in [13] is -93.1% (active); in assay [14], -22.4% (active); in assay [15] it was -44% (active).

For the compound `COc1ccc(/C(=C2\O[C@@H]([C@H](O)CO)[C@H]3OC(C)(C)O[C@@H]23)c2cc(OC)c(OC)c(OC)c2)cc1O`, the growth in assay [1] is 73.3%; in assay [2] it was 107%; in [3], 90%; in assay [4], 104%; in assay [5], 106%; in assay [6], 100%. In addition, the growth in assay [16] is 97.4%; in [7], 24.5%; in assay [8], 102%; in assay [9], 82%; in assay [10], -23.9% (active); in assay [12], 95.7%. The growth was 89.3% in assay [13] and 9.46% (active) in assay [15].

On to `CCCOc1ccc2c(c1)CC[C@@H]1[C@@H]2CC[C@@]2(C)[C@H]1CC[C@]2(C)O`, for which the growth in assay [1] was 56.5%; in assay [2], 74%; in [3], 76.7%; in [4] it was 81%; in [5], 75.3%; in assay [6], 118%. Also, the growth was 104% in [16]; 85% in [17]; 83.4% in assay [8]; 84.3% in assay [10]; 53.8% in assay [11]; 101% in assay [12]. The growth in [13] is 83.9%; in assay [14] it was 74.7%; in [15], 35.6%.

As for `COc1ccc2nccc(/C=C/c3ccnc4ccc(OC)cc34)c2c1`, the growth in [1] is -5.34% (active); in [2], 68.9%; in [3] it was 117%; in assay [4], 104%; in assay [5], 115%; in assay [6] it was 102%. Besides, the growth is 101% in assay [7]; 98.4% in assay [8]; 189% in [9]; 111% in assay [10]; 104% in [11]; 88.1% in [12]. Also, the growth in assay [13] was 102%; in assay [14] it was 96.5%; in assay [15], 99.5%.

For `OC(CCC(O)(c1ccccc1)c1ccccc1)(c1ccccc1)c1ccccc1`, the growth in assay [1] is 35.5%; in assay [2] it was 84.7%; in assay [3], 97.2%; in [4], 99.4%; in assay [5], 103%; in [6], 90.7%. Besides, the growth in assay [17] is 75.1%; in [7] it was 68.9%; in [8], 94.1%; in assay [9], 121%; in assay [10], 69.9%; in assay [11], 69.6%. The growth in assay [12] was 87.3%; in [13] it was 80.5%; in [14] it was 83.4%; in [15], 75%.

Take `NC(N)=NC(N)=NCCCc1ccccc1`: the growth in assay [1] was 62.6% [100 µM]; in [2] it was 71.1% [100 µM]; in [3] it was 76.3% [100 µM]; in assay [4], 70% [100 µM]; in [5] it was 67.7% [100 µM]; in assay [6], 53.1% [100 µM]. Moreover, the growth in assay [16] is 56.9% [100 µM]; in assay [8] it was 53.7% [100 µM]; in [9], 49.5% [100 µM]; in assay [10] it was 60.5% [100 µM]; in assay [11] it was 77.8% [100 µM]; in assay [12], 59.2% [100 µM]. The values for the growth in [13], in assay [14] and in assay [15] were 50.6% [100 µM], 68.5% [100 µM] and 78.1% [100 µM], respectively.

For the compound `NC(=O)SCC(=O)Nc1ccccc1-c1ccccc1`, the growth was 99.8% in assay [1]; 111% in [2]; 104% in assay [3]; 111% in [4]; 131% in assay [5]; 133% in assay [6]. For the same compound, the growth in assay [7] is 106%; in [8] it was 132%; in assay [9] it was 89.4%; in assay [10], 109%; in [11], 115%; in assay [12], 94.8%. The values for the growth in [13] and in [14] were 87.4% and 95.5%, respectively.

`Cn1[nH]cc(/C=N/C(N)=O)c1=O`: the growth is 105% in assay [1]; 105% in assay [2]; 102% in assay [3]; 106% in assay [4]; 110% in assay [5]; 124% in assay [6]. In addition, the growth in assay [17] is 109%; in [7], 108%; in assay [8], 104%; in [9] it was 113%; in assay [10], 119%; in assay [11], 102%. The growth in assay [12] is 99.6%; in [13] it was 109%; in assay [14], 103%.

Take `CC12CCCCC1C(C(N)=O)C(=O)O2` (stereo unspecified): the growth in [1] was 106%; in assay [2] it was 102%; in [3], 112%; in assay [4] it was 101%; in assay [5], 107%; in assay [6], 119%. Further, the growth in [17] is 110%; in assay [7], 102%; in assay [8], 114%; in [9] it was 113%; in assay [10], 120%; in assay [11] it was 104%. The figures for the growth in assay [12], in [13] and in assay [14] were 99.3%, 112% and 99.6%, respectively.
